Ten targets from the supplement of paper PMC11482750 can be followed below.

± gives the standard deviation of the averaged measurements.

Compound in the experiment: C=CCN=C=S [allyl isothiocyanate]
Kind of experiment: control-subtracted net OSN firing rate; higher = stronger neuronal activation. Conditions: odorant dilution (vol/vol): 1/100. The essentials: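 Olfactory sensory neurons in palp or antennal sensilla of fed female flies aged 1–5 days were recorded by single sensillum recording. The flies were Scaptomyza species or D. melanogaster wild-type, mutant or at1 empty-neuron lines expressing Or42a homologs. Odorants diluted 1:100 vol/vol in mineral oil or dimethyl sulfoxide (20 μl on filter paper) were delivered as 1 s pulses into 16 ml/min filtered air, and spikes counted over 0.5 s starting 0.2 s after onset were background-subtracted, doubled and solvent-corrected. Values are replicate means.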
As for Canton-S (D. melanogaster) at1, the “control-subtracted net OSN firing rate” value is -0.286 ± 14 spikes/s.

In the case of Canton-S (D. melanogaster) ai3a, the “control-subtracted net OSN firing rate” value was 0.667 ± 6 spikes/s.

With Canton-S (D. melanogaster) ab8b, the “control-subtracted net OSN firing rate” value came to 45.4 ± 36 spikes/s.

With Canton-S (D. melanogaster) ai3b, the “control-subtracted net OSN firing rate” value is 3.67 ± 7.3 spikes/s.

For the target Canton-S (D. melanogaster) ai2b, the “control-subtracted net OSN firing rate” value is -1.14 ± 4.3 spikes/s.

In the case of Canton-S (D. melanogaster) ab6a, the “control-subtracted net OSN firing rate” value was determined as 2.67 ± 5.9 spikes/s.

As for Canton-S (D. melanogaster) ab9a, the “control-subtracted net OSN firing rate” value turned out to be 41 ± 45 spikes/s.

Take Canton-S (D. melanogaster) ab9b: the “control-subtracted net OSN firing rate” value is 2.33 ± 17 spikes/s.

Consider Canton-S (D. melanogaster) ab6b, for which the “control-subtracted net OSN firing rate” value is -5.33 ± 19 spikes/s.

For Canton-S (D. melanogaster) ab7a, the “control-subtracted net OSN firing rate” value was -8.86 ± 13 spikes/s.
